Assay results from PubChem BioAssay (NCI).
About 79,000 compounds went through this panel and 15% of them were active in at least one assay; those are over-represented in the sample as a whole. Rule as the data show it: active = growth inhibition above about 70%; inactive = the rest. Where a SMILES comes first, the peptide text is derived from it.

Assays:
[1] = NCI Yeast Anticancer Drug Screen. Data for the rad50 strain (AID 155);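 also: 0% = growth of vehicle-only cultures of the same strain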; details: S. cerevisiae rad50 strain growth inhibition; at 50.0 µM; stronger effect = higher value
In short: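 Vehicle-treated cultures provide the reference for the growth inhibition reported for compound-exposed, repair-deficient yeast.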

[2] = NCI Yeast Anticancer Drug Screen. Data for the mec2-1 strain (AID 157); details: S. cerevisiae mec2-1 strain, at 50.0 µM, stronger effect = higher value
In short: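 Cells of the genetically defined mec2-1 yeast strain are incubated with test compound. Inhibition of growth is calculated against vehicle-treated controls.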

[3] = NCI Yeast Anticancer Drug Screen. Data for the sgs1 mgt1 strain (AID 161);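 also: 0% = growth of cultures given vehicle only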; details: S. cerevisiae sgs1 mgt1 strain, at 50.0 µM, stronger effect = higher value
In short: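 Genetically altered yeast, compound exposure, growth inhibition relative to vehicle.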

[4] = NCI Yeast Anticancer Drug Screen. Data for the cln2 rad14 strain (AID 165);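 also: 0% = growth equal to vehicle treated cultures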; details: S. cerevisiae cln2 rad14 strain, at 50.0 µM, stronger effect = higher value
In short: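 The screen exposed genetically defined yeast (cln2 rad14) to test compounds and scored growth inhibition relative to vehicle-treated controls.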

[5] = NCI Yeast Anticancer Drug Screen. Data for the bub3 strain (AID 167); details: S. cerevisiae bub3 mutant strain, at 50.0 µM, stronger effect = higher value
In short: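 Mutant yeast screening strain plus compound; vehicle-treated cultures serve as the 0% inhibition reference.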

[6] = NCI Yeast Anticancer Drug Screen. Data for the mlh1 rad18 strain (AID 175); details: S. cerevisiae mlh1 rad18 strain growth inhibition; at 50.0 µM; stronger effect = higher value
In short: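 Compound-treated yeast growth, normalised to vehicle controls. Strain bears defined DNA repair mutations.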

Measured: growth inhibition

C1=NN=C2C=C3CCc4ccccc4C3CC12 (configuration not stated)
inactive: [1] 7.45% | [2] 7.25% | [3] -1.2% | [4] -16.9% | [5] -15.9% | [6] 18.6%

N=C(N)Sc1cc(O)c2ccccc2c1O
inactive: [1] -33% | [2] -6.45% | [3] -28.1% | [4] -45.8% | [5] 4.1% | [6] -2%

O=C/C(Cl)=C\Nc1ccc(C(=O)O)cc1
inactive: [1] -0.25% | [2] 2.15% | [3] -0.2% | [4] -23.1% | [5] -0.4% | [6] -10.7%

COC(=O)C(=O)C1(c2ccccc2)CCCC(CN(C)C)=C1O (configuration not stated)
inactive: [1] 3.35% | [2] -0.15% | [3] 2.65% | [4] -4.95% | [5] -2.65% | [6] -12.7%

CNc1nc(SC)nc2[nH]ncc12
inactive: [1] 7.1% | [2] -9.2% | [3] 2.45% | [4] -3.2% | [5] 23% | [6] 2.05%

NCCNCCCCCCNC(=O)c1cccc2cc3ccccc3nc12
inactive: [1] -6.7% | [2] -25.4% | [3] -30.1% | [4] -7.55% | [5] -14% | [6] -102%

CC1C(O)C(c2ccccc2)(c2ccccc2)C(C)CN1C (configuration not stated)
inactive: [1] -5.65% | [2] -4.95% | [3] 4.15% | [4] 4.65% | [5] -2.6% | [6] 3.45%

COc1cc2ccccc2ccc1=O
inactive: [1] 13.4% | [2] 7.95% | [3] -6.45% | [4] -3.55% | [5] 13.6% | [6] 4.5%

O=c1c2cc(-c3ccccc3)sc2nc2n1N=C(c1ccccc1)CS2
inactive: [1] -1.35% | [2] -2.7% | [3] -12.9% | [4] 21.3% | [5] -2.85% | [6] -18.6%

CC(C(=O)O)C(NC(=O)c1ccccc1)C(=O)O (configuration not stated)
inactive: [1] 11.5% | [2] 5.35% | [3] 0.2% | [4] 16% | [5] 4.4% | [6] 13.4%

COC(=O)C(=O)C1CSC2=C(CS(=O)(=O)c3ccccc32)C1=O (configuration not stated)
inactive: [1] -4.55% | [2] -9.5% | [3] -10.6% | [4] -2.15% | [5] -17.5% | [6] -2.1%

CCOC(OCC)/C(C)=N/N(C)C
inactive: [1] 5.05% | [2] 8.95% | [3] -5.35% | [4] 7.3% | [5] -6.1% | [6] -2.5%

CC(N)(C(=O)O)c1ccccc1 (configuration not stated)
inactive: [1] -2.45% | [2] -2.45% | [3] 18.6% | [4] -25.2% | [5] -13.9% | [6] -21.4%

COc1ccccc1C(N)c1ccccc1 (configuration not stated)
inactive: [1] -13.1% | [2] -0.75% | [3] 15.9% | [4] 5.8% | [5] -0.7% | [6] 13.6%

CN(C)c1ccc(C=O)cc1[N+](=O)[O-]
inactive: [1] 2.75% | [2] 6.25% | [3] -10.8% | [4] -31.8% | [5] -6.9% | [6] -5.9%

C=C(C)C(=O)OCCCCC
inactive: [1] 8.7% | [2] 5.15% | [3] 4.45% | [4] 6.65% | [5] -3.55% | [6] 2.95%

COP(=O)(OC)/C(=C\c1cn(C(c2ccccc2)(c2ccccc2)c2ccccc2)cn1)NC(C)=O
inactive: [1] -9.65% | [2] -32% | [3] -11.4% | [4] -22.1% | [5] -19.1% | [6] -10.2%

O=c1oc2ccccc2c(O)c1C(c1ccc2c(c1)OCO2)N1CCOCC1 (configuration not stated)
inactive: [1] 23.2% | [2] 25.2% | [3] 8.5% | [4] 25.7% | [5] 1.8% | [6] 19.1%

CCC(C)C=O (configuration not stated)
inactive: [1] 3.9% | [2] -6.3% | [3] -9.2% | [4] 2.2% | [5] 10.4% | [6] -8.3%

C=CCC12CC(C)OC1=Nc1ccccc1NC2=O (configuration not stated)
inactive: [1] -0.95% | [2] -1.85% | [3] -18.2% | [4] 21.1% | [5] 7.2% | [6] -9.8%

NC(=O)NC1CCCCCCC1
inactive: [1] 5.95% | [2] -14.9% | [3] 1.05% | [4] -7.45% | [5] 4.75% | [6] 0.3%

NC(=O)NC1CC1c1ccccc1 (configuration not stated)
inactive: [1] -6.6% | [2] 4.1% | [3] -2.7% | [4] 22.1% | [5] -10.3% | [6] -1.45%

CNCCC(C(=O)O)c1ccccc1 (configuration not stated)
inactive: [1] -12.1% | [2] -7.25% | [3] 9.15% | [4] -28.2% | [5] -2.6% | [6] 9.1%

CCOC(=O)CNC(=O)C(=[N+]=[N-])C(=O)COc1ccc(Cl)cc1Cl
inactive: [1] 3.4% | [2] -9% | [3] 18.1% | [4] -18.3% | [5] 19.4% | [6] -5.05%

CCOCC(OCC)OCC
inactive: [1] -4.1% | [2] 0.45% | [3] -2.55% | [4] 22.9% | [5] -5.45% | [6] 6.7%

O=C(N/C(=C\c1ccccc1)C(=O)N1CCNCC1)c1ccccc1
inactive: [1] -1% | [2] 5.3% | [3] 0.65% | [4] -26.8% | [5] 1.15% | [6] 9.65%

Nc1cccn2cnnc12
inactive: [1] 0.1% | [2] 15.9% | [3] -4.6% | [4] 17.4% | [5] 23.1% | [6] 19.4%

Cc1ccc(NC(=O)C2CCN(C)CC2)cc1
inactive: [1] -14.3% | [2] -15% | [3] -16.7% | [4] -23.4% | [5] -8.7% | [6] 7.85%

CCN(CC)CCCOC(c1ccccc1)c1ccc(Cl)cc1 (configuration not stated)
inactive: [1] 17.8% | [2] 16.9% | [3] 46.5% | [4] 41.9% | [5] 1.1% | [6] 26.1%

CCCCCCCI
inactive: [1] -8.9% | [2] 20.9% | [3] 6.9% | [4] -21.6% | [5] 1.65% | [6] 23.8%

CC(C)C(O)C[N+](=O)[O-] (configuration not stated)
inactive: [1] 66.3% | [2] 6.8% | [3] 20.3% | [4] 6.25% | [5] 13.6% | [6] 16.6%

CCCCCCCCCCCCCCCC(=O)N=C(C(N)=O)C(N)=O
inactive: [1] 4.25% | [2] -35% | [3] -14.7% | [4] -54% | [5] -22.6% | [6] -19.9%

NC(=O)n1ccc(CC(O)(C(F)(F)F)C(F)(F)F)n1
inactive: [1] -13.2% | [2] 44% | [3] -2.55% | [4] 55.1% | [5] 2.35% | [6] 22.4%

COC1(C)COC(C)(OC)CO1 (configuration not stated)
inactive: [1] 34.3% | [2] 20.9% | [3] 24.1% | [4] 13.6% | [5] 12.8% | [6] 18.6%

O=C(O)C1(CC(CCCN2CCCCC2)c2ccccc2)CCCC1 (configuration not stated)
inactive: [1] -40% | [2] -9.65% | [3] -4.1% | [4] 6.4% | [5] -15.4% | [6] -36.3%

COC(=O)C(=O)c1c(C(=O)OC)nc2nnc(N)n2c1-c1ccc(OC)cc1
inactive: [1] -13.4% | [2] 0.6% | [3] -0.5% | [4] -26.5% | [5] 8.2% | [6] -14.9%

CC(=O)OCC1OC(n2ccc(NC(=O)Nc3ccn(C4OC(COC(C)=O)C(OC(C)=O)C4OC(C)=O)c(=O)n3)nc2=O)C(OC(C)=O)C1OC(C)=O (configuration not stated)
inactive: [1] -2.25% | [2] -11.1% | [3] 8.25% | [4] -5.35% | [5] -2.25% | [6] 10.9%

C=C1C(=O)OC2C=C(C)CC3C=C(CCC=C(C)CCC12)C(=O)O3 (configuration not stated)
inactive: [1] 0.5% | [2] -33.5% | [3] -13.2% | [4] 4.9% | [5] -27.8% | [6] -17.7%

Oc1ccc(-c2nnc(-c3ccc(O)cc3)nn2)cc1
inactive: [1] 10.8% | [2] 17.4% | [3] 21.1% | [4] 17.4% | [5] 23.2% | [6] 10.9%

COc1ccc(/C=N/N2CN(C(CC(N)=O)C(=O)O)P(Nc3ncccn3)N=C2N)cc1OC (configuration not stated)
inactive: [1] 7.55% | [2] -3.9% | [3] 0.4% | [4] -20.9% | [5] 6.65% | [6] 8.35%

CC(=O)NC(C(=O)NC(C)C(=O)N1CCCC1C(=O)O)C(C)C (stereo not drawn) (Ac-Val-Ala-Pro-OH; configuration not given here)
inactive: [1] 19.1% | [2] -19.5% | [3] -1.1% | [4] 15.1% | [5] 0.6% | [6] -3.65%

CCCCCCCCCCCCCCCCn1cnc2c(Cl)ncnc21
inactive: [1] 23.2% | [2] 3.9% | [3] -19.5% | [4] 12.8% | [5] -2.6% | [6] 2.55%
